# Assay results taken from PubChem BioAssay.
# Values joined by “and” are separate entries in the source; they are usually repeats but may differ in a detail not shown here. Equal values may be shown once. A number with no mark means an inactive call. Active and inactive are the calls of the source. Rule as the data show it, unless noted: active = inhibition above about 44%; inactive = the rest.
# Columns and labels:
# [1] = biological target: Nuclear receptor coactivator 3 (Homo sapiens) (UniProt Q9Y6Q9); test: NCOA3 GAL4-fusion reporter inhibition – cell-based, luminescence, quadruplicate, confirmation (AID 588792;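 active = mean inhibition over 43.08%, the solvent-only control mean plus 3 SD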;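 also: 0% = DMSO treated cells and 100% = gossypol at 36 µM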); details: HEK293 GAL4-SRC3 luciferase reporter, at 3.6 µM, active compounds read high
# Chain of Nuclear receptor coactivator 3 (Homo sapiens) (Q9Y6Q9 whole entry, looked up, the tested form may be a part): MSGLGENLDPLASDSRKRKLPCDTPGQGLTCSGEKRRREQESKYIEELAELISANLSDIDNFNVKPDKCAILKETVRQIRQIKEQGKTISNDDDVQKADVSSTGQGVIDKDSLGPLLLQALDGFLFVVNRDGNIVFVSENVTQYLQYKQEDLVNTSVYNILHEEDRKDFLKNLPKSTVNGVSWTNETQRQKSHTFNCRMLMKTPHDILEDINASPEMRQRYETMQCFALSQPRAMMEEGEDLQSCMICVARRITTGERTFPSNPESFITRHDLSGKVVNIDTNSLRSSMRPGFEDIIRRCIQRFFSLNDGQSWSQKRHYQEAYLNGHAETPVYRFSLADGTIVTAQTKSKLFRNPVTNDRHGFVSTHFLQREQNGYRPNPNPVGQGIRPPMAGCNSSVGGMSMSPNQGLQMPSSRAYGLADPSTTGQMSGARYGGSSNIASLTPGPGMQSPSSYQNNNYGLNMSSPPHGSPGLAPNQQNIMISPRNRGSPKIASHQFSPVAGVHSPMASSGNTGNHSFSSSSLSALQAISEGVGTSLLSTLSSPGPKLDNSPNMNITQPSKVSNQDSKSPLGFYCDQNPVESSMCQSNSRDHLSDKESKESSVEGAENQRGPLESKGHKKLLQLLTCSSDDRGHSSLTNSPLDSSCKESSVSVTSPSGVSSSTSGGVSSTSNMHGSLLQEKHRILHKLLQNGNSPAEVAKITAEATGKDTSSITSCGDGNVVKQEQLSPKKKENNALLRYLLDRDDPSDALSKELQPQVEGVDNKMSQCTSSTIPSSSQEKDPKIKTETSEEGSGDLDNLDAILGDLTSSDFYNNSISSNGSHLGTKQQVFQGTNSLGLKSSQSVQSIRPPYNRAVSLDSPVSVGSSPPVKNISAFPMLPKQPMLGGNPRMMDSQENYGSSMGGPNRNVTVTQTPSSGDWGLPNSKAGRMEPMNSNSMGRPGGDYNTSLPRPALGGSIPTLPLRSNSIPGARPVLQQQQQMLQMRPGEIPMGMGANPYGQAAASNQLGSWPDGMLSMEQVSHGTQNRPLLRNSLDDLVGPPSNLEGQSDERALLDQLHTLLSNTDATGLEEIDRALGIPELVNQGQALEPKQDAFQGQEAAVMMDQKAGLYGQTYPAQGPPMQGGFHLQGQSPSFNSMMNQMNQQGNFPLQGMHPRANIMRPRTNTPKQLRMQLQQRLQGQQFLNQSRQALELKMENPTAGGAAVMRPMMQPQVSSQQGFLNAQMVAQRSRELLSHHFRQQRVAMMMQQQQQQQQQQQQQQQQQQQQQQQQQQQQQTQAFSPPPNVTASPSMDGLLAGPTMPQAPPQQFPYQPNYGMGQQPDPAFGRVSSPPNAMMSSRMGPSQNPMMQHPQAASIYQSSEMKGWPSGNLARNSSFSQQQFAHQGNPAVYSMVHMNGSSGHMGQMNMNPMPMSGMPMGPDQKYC
# [2] = system: transactivating tegument protein VP16 (Human herpesvirus 1), Gal4-VP16 luciferase reporter; test: repression of VP16-driven luciferase reporter – cell-based, luminescence, high throughput, counter-screen for SRC3 inhibitor project (AID 588794; in the data active = inhibition above about 30%); details: mammalian cells, at 3.6 µM, active compounds read high
# [3] = biological target: Nuclear receptor coactivator 1 (Homo sapiens) (UniProt Q15788); test: NCOA1 GAL4-fusion reporter inhibition – cell-based, luminescence, quadruplicate, confirmation (AID 588820;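 active = mean inhibition above 46.68%, the untreated control wells mean plus 3 SD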;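 also: 0% = DMSO wells and 100% = gossypol 36 µM treated wells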); details: HEK293 GAL4-SRC1 luciferase reporter, at 3.6 µM, active compounds read high
# Chain of Nuclear receptor coactivator 1 (Homo sapiens) (Q15788 whole entry, looked up, the tested form may be a part): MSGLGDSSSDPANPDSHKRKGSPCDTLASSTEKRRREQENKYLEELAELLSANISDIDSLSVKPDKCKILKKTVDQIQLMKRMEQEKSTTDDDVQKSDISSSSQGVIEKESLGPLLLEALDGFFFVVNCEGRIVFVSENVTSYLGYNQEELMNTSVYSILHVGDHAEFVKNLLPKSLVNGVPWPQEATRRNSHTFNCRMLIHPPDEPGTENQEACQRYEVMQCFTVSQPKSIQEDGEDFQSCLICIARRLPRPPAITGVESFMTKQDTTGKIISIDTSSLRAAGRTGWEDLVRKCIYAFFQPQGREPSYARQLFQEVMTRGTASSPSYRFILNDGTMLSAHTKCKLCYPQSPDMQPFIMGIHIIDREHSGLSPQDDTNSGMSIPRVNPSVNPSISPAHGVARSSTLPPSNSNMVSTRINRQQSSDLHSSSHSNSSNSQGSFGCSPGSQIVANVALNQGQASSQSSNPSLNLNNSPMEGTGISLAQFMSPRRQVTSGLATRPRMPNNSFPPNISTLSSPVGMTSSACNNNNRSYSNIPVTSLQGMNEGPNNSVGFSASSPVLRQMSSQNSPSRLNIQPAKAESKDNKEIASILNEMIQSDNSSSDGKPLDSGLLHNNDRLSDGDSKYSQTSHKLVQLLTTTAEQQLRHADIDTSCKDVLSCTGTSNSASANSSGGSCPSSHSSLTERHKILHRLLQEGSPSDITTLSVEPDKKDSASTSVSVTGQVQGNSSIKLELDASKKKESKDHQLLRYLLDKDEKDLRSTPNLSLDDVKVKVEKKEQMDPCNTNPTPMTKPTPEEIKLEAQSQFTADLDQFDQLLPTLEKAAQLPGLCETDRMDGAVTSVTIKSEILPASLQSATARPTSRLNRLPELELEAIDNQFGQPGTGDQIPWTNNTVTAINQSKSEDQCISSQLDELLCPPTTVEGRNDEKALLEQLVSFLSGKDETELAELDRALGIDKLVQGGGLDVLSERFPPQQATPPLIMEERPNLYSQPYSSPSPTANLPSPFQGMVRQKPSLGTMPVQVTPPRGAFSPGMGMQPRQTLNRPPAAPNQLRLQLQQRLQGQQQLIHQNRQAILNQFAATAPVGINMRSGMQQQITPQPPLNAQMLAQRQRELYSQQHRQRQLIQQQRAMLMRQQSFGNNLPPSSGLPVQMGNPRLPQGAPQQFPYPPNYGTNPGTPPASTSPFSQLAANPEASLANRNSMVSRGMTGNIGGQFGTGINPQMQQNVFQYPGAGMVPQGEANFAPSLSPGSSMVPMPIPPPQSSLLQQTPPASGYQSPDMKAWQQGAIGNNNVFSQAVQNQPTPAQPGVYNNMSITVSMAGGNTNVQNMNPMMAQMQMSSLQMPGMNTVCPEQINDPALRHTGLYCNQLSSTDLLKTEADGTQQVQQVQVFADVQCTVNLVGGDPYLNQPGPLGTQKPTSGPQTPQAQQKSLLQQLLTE
# [4] = repression of VP16-driven luciferase reporter – cell-based, luminescence, high throughput, counter-screen for SRC1 inhibitor project (AID 588824; in the data active = inhibition above about 25%); details: cell-based VP16 transactivation luciferase luminescence; at 3.6 µM; active compounds read high
# [5] = StAR promoter reporter inhibitors, counter-screen for LRH-1 inverse agonist project, cell-based, luminescence, high throughput (AID 651611; in the data active = inhibition above about 28%); details: StAR promoter luciferase reporter counterscreen, at 3.6 µM, active compounds read high
# [6] = biological target: Nuclear receptor subfamily 5 group A member 2 (Homo sapiens) (UniProt O00482); test: NR5A2 activity suppression in reporter cells – cell-based, luminescence, confirmation (AID 651613; in the data active = inhibition above about 42%;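 also: HEK293T cells co-transfected with LRH-1 and StAR promoter luciferase reporter; 0% = vehicle wells and 100% = parental cells lacking receptor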); details: cell-based LRH-1 luciferase reporter, inverse agonism; at 3.6 µM; active compounds read high
# Chain of Nuclear receptor subfamily 5 group A member 2 (Homo sapiens) (O00482 whole entry, looked up): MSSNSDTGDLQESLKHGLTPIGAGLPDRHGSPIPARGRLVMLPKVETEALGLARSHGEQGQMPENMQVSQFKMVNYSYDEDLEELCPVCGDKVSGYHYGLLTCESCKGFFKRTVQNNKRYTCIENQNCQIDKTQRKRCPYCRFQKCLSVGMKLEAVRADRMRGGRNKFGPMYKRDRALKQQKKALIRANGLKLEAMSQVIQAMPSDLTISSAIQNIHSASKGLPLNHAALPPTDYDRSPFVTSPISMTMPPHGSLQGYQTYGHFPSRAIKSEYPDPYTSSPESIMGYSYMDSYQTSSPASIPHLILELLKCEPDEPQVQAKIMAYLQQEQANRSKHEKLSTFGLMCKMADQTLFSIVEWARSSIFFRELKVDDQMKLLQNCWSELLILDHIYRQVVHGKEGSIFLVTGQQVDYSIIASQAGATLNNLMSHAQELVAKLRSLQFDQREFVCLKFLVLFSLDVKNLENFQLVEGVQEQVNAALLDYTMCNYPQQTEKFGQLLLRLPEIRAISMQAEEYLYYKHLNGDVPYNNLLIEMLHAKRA
# [7] = biological target: Steroidogenic factor 1 (Homo sapiens) (UniProt Q13285); test: inverse agonism at SF1 nuclear receptor – cell-based, luminescence, high throughput, counter-screen for LRH-1 inverse agonist project (AID 651614); details: cell-based SF1 luciferase reporter, at 3.6 µM, active compounds read high;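 also: cells cotransfected with StAR promoter reporter and SF1 expression vector; 0% = vehicle on cells with receptor and 100% = vehicle on cells lacking receptor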
# Chain of Steroidogenic factor 1 (Homo sapiens) (Q13285 whole entry, looked up, the tested form may be a part): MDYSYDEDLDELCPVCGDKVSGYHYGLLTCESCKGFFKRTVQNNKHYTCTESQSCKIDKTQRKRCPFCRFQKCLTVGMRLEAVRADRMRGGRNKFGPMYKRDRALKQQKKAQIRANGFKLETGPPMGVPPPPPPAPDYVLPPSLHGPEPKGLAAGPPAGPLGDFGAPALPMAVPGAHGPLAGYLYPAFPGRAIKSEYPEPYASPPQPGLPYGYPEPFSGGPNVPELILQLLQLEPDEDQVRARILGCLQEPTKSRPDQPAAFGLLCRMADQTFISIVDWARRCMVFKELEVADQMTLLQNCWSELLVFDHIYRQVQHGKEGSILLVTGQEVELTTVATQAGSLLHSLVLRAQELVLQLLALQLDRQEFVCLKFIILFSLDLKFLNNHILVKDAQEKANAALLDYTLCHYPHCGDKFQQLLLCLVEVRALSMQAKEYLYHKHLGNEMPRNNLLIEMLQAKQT
# [8] = compounds suppressing VP16-driven luciferase signal – cell-based, luminescence, high throughput, counter-screen for LRH-1 inverse agonist project (AID 651615; in the data active = inhibition above about 33%); details: Gal4-VP16 luciferase reporter cells, at 3.6 µM, active compounds read high
SMILES,inhibition [1],inhibition [2],inhibition [3],inhibition [4],inhibition [5],inhibition [6],inhibition [7],inhibition [8]
NC1=C(Cl)C(=O)c2ccc(S(N)(=O)=O)cc2C1=O,97.5% (active),93.7% (active),82% (active),92.8% (active),89.7% (active),106% (active),94% (active),95.8% (active)
CN(C)c1ccc(/C=C/c2ccc3ccccc3[n+]2C)cc1,62.3% (active),74.5% (active),32.4%,74.3% (active),58.5% (active),76.8% (active),76.6% (active),70.9% (active)
Cc1cc(C)nc(NC(=O)c2ccc(COc3ccccc3Cl)cc2)c1,36.6%,45.3% (active),25.2%,42.7% (active),38.9% (active),65.1% (active),67.1% (active),57.7% (active)
CN(C(=O)OC(C)(C)C)c1ccc(-c2nc3ccccc3s2)cc1,87.1% (active),84.5% (active),78.8% (active),76.6% (active),75.6% (active),80.9% (active),77.3% (active),78.5% (active)
c1ccc(-c2nnc(-c3ccccn3)nc2NC2CCCCC2)cc1,70.2% (active),14.8%,49.1% (active),18.8%,82.6% (active),88.9% (active),74.7% (active),45.4% (active)
COc1ccc(CCNC(=O)c2nnn(-c3ccc4c(c3)OCCO4)c2N)cc1OC,31.7%,2.53%,13.1%,-6.95%,44.7% (active),-26.3%,29%,-16.9%
CC[n+]1c(/C=C2\Sc3ccccc3N2C)ccc2cccc(C)c21,47.9% (active),68% (active),36.2%,79.5% (active),76.7% (active),109% (active),91.6% (active),87% (active)
COc1ccccc1N1CCN(Cc2cc(Br)c(O)c3ncccc23)CC1,21.4%,3.52%,-1.06%,-1.42%,23.9%,23.9%,42.8% (active),21.7%
O=C(NCc1ccco1)c1cccc(NC(=O)c2ccccc2)c1,23.4%,52.9% (active),33.7%,53.1% (active),58.8% (active),65.6% (active),66% (active),69.5% (active)
CC(C)(C)N(Cc1ccc2c(c1)OCO2)C(=O)/C=C\S(=O)c1ccccc1 (stereo not given),45% (active),38.2% (active),17.8%,38.1% (active),34.7% (active),56.4% (active),68.2% (active),61.6% (active)
COc1ccc(NC(=O)c2cc(-c3cc(Cl)ccc3OC)n[nH]2)cc1OC,27.4%,51.2% (active),19.2%,44% (active),38.9% (active),47.8% (active),61.2% (active),57.8% (active)
O=C1C(Nc2ccccc2)=C(N2CCCCC2)C(=O)c2ccccc21,19.4%,39.6% (active),44.4%,35.9% (active),-2.41%,22.5%,6.41%,12.1%
Cc1cc(OCc2nc(N)nc(N)c2-c2ccc(Cl)c(Cl)c2)ccc1[N+](=O)[O-],52.2% (active),30.6% (active),71.3% (active),30.1% (active),70.7% (active),69.5% (active),63.5% (active),42% (active)
Cc1ccc(/C=C/C(=O)c2c(C)cc(C)[nH]c2=O)cc1,46.8% (active),40% (active),47% (active),46.4% (active),35.3% (active),42.8% (active),50.4% (active),60.4% (active)
c1ccc(-c2ccc(-c3nc(-c4ccccn4)no3)cc2)cc1,43.5% (active),35.9% (active),-28.2%,39.4% (active),42.4% (active),13.6%,54.8% (active),30.9% (active)
O=C(NC(Nc1nc2ccc([N+](=O)[O-])cc2s1)(C(F)(F)F)C(F)(F)F)c1cccnc1,62.8% (active),75.3% (active),26.9%,75.3% (active),81.4% (active),104% (active),95.1% (active),88.7% (active)
C=CS(=O)(=O)N(Cc1ccc(Cl)c(Cl)c1)C[C@@H](O)CO,42.6%,19.1%,8.46%,13.3%,55.4% (active),50.4% (active),58% (active),28.3%
CCn1c(C)cc(C(=O)COC(=O)c2ccccc2[N+](=O)[O-])c1C,92.9% (active),90.4% (active),86.8% (active),86.1% (active),83.5% (active),83.8% (active),83.6% (active),81.4% (active)
Nc1nc2c(nnn2C2CC(O)C(CO)O2)c(=O)[nH]1 (stereo not given),78.7% (active),13.7%,13.6%,3.11%,51.8% (active),53.9% (active),44.1% (active),9.15%
Cn1c2c(c(=O)n(C)c1=O)C(C(F)(F)F)(C(F)(F)F)N=C(c1ccc(Cl)cc1)N2,77.8% (active),85.7% (active),42.6%,83.9% (active),80.6% (active),104% (active),93.6% (active),86.7% (active)
N=c1c2c(n(Cc3ccc(F)cc3)c3c1CCC3)CCC2,25.9%,42.9% (active),17.8%,43.6% (active),41.6% (active),80.3% (active),69% (active),69.2% (active)
Cc1ccc(S(=O)(=O)/N=C2\C=C(Nc3ccc(O)cc3)C(=O)c3ccccc32)cc1,91.8% (active),83.1% (active),71.1% (active),86.3% (active),90.3% (active),106% (active),94.6% (active),96% (active)
Cc1onc(-c2ccccc2)c1C(=O)NC(=S)NNC(=O)c1ccccc1O,54.8% (active),82% (active),66.5% (active),77.6% (active),70% (active),96.8% (active),83.4% (active),83.3% (active)
CCN(CC)c1ccc(/C=C/c2cccc[n+]2C)c(OC)c1,48.1% (active),75% (active),52.2% (active),77.1% (active),73.3% (active),106% (active),91.8% (active),85.7% (active)
CC1Cc2ccccc2N1c1ncnc(N)c1[N+](=O)[O-] (stereo not given),84.3% (active),68% (active),81.5% (active),65.6% (active),39.9% (active),63.6% (active),46.7% (active),82.4% (active)
CCN(CC)c1ccc(/C=C/c2ccc3ccc(OC)cc3[n+]2CC)cc1,50.1% (active),74.8% (active),42.6%,74.5% (active),67.8% (active),96.4% (active),90.8% (active),84.1% (active)
Nc1nc(N)nc(-c2cc(O)ccc2O)n1,78.4% (active),53.5% (active),74.7% (active),43.7% (active),41.7% (active),45.4% (active),65.9% (active),57.1% (active)
CC1CC(C)C[N+](=C2C=C(N3CCCC3)CC(C)(C)C2)C1 (stereo not given),26.9%,66.7% (active),28.9%,71.5% (active),38.9% (active),110% (active),79.1% (active),91.2% (active)
CCN1/C(=C/C(C)=C/c2sc3ccccc3[n+]2CC)Sc2ccccc21,80.9% (active),84.2% (active),58.4% (active),81.6% (active),77% (active) and 81.8% (active),107% (active) and 106% (active),89.7% (active) and 93.3% (active),88.1% (active) and 89.4% (active)
Oc1cccc2cc(Nc3ccccc3)cnc12,60.4% (active),63.3% (active),25.3%,70.1% (active),65.5% (active),99.5% (active),84.8% (active),88% (active)
